In the library only some 0.77% were active in any assay of this set; here they are far more common.
PKM2 activator = PKM2 (human) enzyme activation | AID 1631 | actives 0.34% (n = 260,000) | purified PKM2, Kinase-Glo ATP luminescence, activation; response scale: 0% is enzyme alone, no compound | Potency, µM (doses to about 57.5 µM), hits mostly activators | P14618; also: nearly all actives have a fitted effect of over 55% in size
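Kinase-Glo luminescence reports ATP generated from ADP (0.1 mM) and PEP (0.5 mM) by purified hPK-M2 after 1 h at room temperature, pH 7.2 imidazole buffer; intermediate enzyme activity allows detecting inhibitors and activators.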
RGS12 GoLoco inh = RGS12 GoLoco-Gai1 interaction inhibition. P63096. Gai1:RGS12 GoLoco peptide FP, rhodamine, 10 min. Potency, µM (titrated, usually from 61.6 µM), hits mostly inhibitors. actives 0.44% (n = 230,000). AID 880; active = well fitted inhibition curve with a large enough effect, not every such curve was filed as active; inactive = no such curve, though single readings can be large or run the other way; also: nearly all actives have a fitted effect of over 30% in size
Target sequence (P63096 whole entry, looked up): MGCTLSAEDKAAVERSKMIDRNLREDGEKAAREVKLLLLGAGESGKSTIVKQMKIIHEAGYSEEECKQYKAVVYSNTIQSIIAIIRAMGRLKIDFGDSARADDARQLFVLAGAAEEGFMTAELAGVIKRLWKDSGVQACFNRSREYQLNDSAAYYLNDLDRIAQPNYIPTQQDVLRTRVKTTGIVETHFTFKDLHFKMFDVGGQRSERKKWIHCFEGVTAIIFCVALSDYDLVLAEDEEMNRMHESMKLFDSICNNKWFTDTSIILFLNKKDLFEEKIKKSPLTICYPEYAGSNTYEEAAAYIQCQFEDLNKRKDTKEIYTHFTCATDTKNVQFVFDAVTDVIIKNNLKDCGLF
Vif-A3G inh = blocks the Vif interaction with human APOBEC3G; Q9HC16; HeLa A3G-eYFP + Vif (tagged APOBEC3G with the HIV-1 protein that degrades it), YFP fluorescence, overnight; Potency, µM (series often up to 46.1 µM), hits mostly inhibitors; actives 0.076% (n = 410,000); also: nearly all actives have a fitted effect of over 60% in size
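HeLa cells stably expressing Vif and C-terminally eYFP-tagged A3G, seeded overnight at 37 deg C, then exposed to compound by pintool overnight at 37 deg C. Rise in yellow fluorescence (Ex 488/Em 500-530, Acumen) marks blocked Vif-driven A3G degradation.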
IL2 activator = activates IL-2 in a cell-based reporter assay; IL-2 activation reporter assay, cell-based qHTS; stimulated with anti-CD3/CD4/CD28 beads; in transgenic mouse T cells; activation, % (series mostly up to about 46 µM); actives 0.065% (n = 360,000); AID 652025; in the data active = activation above about 50%; inconclusive = mostly about 30% to 49%
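Readout is EGFP and DsRed signal by fluorescent plate cytometry after 18 h at 37 degrees C. Transgenic mouse T cells (750/well) received compound for 60 min before bead stimulation (anti-CD3, anti-CD4, anti-CD28); memory T cells served as non-tolerant control.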
Vif-A3F inh = Vif-A3F binding inhibition; HeLa A3F-eYFP + Vif (tagged APOBEC3F with the HIV-1 protein that degrades it), YFP fluorescence increase; Potency, µM (doses to about 46.1 µM); actives 0.2% (n = 390,000); AID 602313; also: nearly all actives have a fitted effect of over 65% in size
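HeLa cells stably expressing Vif plus C-terminally eYFP-tagged A3F were seeded, incubated overnight at 37 deg C, dosed with compound, incubated overnight again at 37 deg C. Yellow fluorescence (Ex 488/Em 500-530) reported blocked Vif-mediated A3F-eYFP degradation.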
KAT2A inh = GCN5L2 (KAT2A) acetyltransferase inhibition. Q92830. GCN5L2 HAT assay, ThioGlo1 CoA-SH fluorescence. Potency, µM (doses to about 58.9 µM), actives largely listed as inhibitors. actives 0.21% (n = 390,000). AID 504327
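GCN5L2 (20nM final) in 50mM HEPES, 0.1mM EDTA pH 7.5, 0.01% Tween-20 was preincubated 15 min at room temperature with compound, then given ThioGlo1 (50uM), H3(1-25) peptide (75uM) and acetyl-CoA (70uM); CoA-thiol fluorescence (Ex340/Em540) was read at 0 and 20 min.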
Of the large screens only hits and unclear results are named; the others gave an inactive call. Unless noted, calls follow the shape of the dose curve; as a rule, active = well fitted curve in the direction sought with a large enough effect; inconclusive = small, poorly fitted or top-dose-only effect, or another doubt; inactive = no such curve, though single readings can be large; an effect the other way counts as inactive or inconclusive.

CN(C)c1ccc(/C=C/c2ccnc3ccccc23)cc1C=O	Vif-A3G inh 7.08µM (no result: PKM2 activator, RGS12 GoLoco inh, IL2 activator, Vif-A3F inh, KAT2A inh)
C[n+]1ccc(/C=C/c2ccc(Br)cc2)cc1	RGS12 GoLoco inh 20µM
CC(=O)OC1CC(OC(C)=O)[C@]2(C)C(CC(O)[C@]3(C)C2CC[C@@]2(C)C(c4ccoc4)OC(=O)C4O[C@]432)C1(C)C (some centres undefined)	none (no result: PKM2 activator, Vif-A3G inh, IL2 activator, Vif-A3F inh)
CCOC(=O)/C(C#N)=C\c1ccc(CC)s1	none
O=CN/C=C/c1cccc(O)c1	none (no result: PKM2 activator, RGS12 GoLoco inh, KAT2A inh)
CN(C)c1ccc(/C=C(/C(=O)c2ccc(Cl)cc2Cl)n2cncn2)cc1	Vif-A3G inh 13µM, Vif-A3F inh inconclusive
C=CCC1[C@H](C)[C@H]2[C@@H]3CC[C@@H](C3)[C@H]2CN1S(=O)(=O)c1ccc(C)cc1 (some centres undefined)	none (no result: PKM2 activator, RGS12 GoLoco inh)
CCn1c(SCC(=O)Nc2cccc(C)c2)nc2nc3c(cc2c1=O)COC(C)(C)C3	PKM2 activator 14.1µM
C[n+]1ccc(/C=C/c2ccc3ccccc3c2)cc1	KAT2A inh 28µM (no result: PKM2 activator, Vif-A3G inh, IL2 activator, Vif-A3F inh)
COCCn1c(SCC(=O)c2c[nH]c3ccccc23)nnc1-c1ccncc1	none
COc1ccc(NC(=O)CSc2ncn(-c3ccccc3)n2)cc1Cl	PKM2 activator 14µM
CC(=O)OC1CC(OC(C)=O)[C@]2(C)C(CC(=O)[C@]3(C)C2CC[C@@]2(C)C(c4ccoc4)OC(=O)C4O[C@@]423)C1(C)C (some centres undefined)	RGS12 GoLoco inh 22.4µM (no result: PKM2 activator, Vif-A3G inh, IL2 activator, Vif-A3F inh)
CN(C)c1ccc(/C=C/c2ccnc3ccccc23)cc1O	Vif-A3G inh 11.2µM (no result: PKM2 activator, RGS12 GoLoco inh, IL2 activator, Vif-A3F inh, KAT2A inh)
O=C(c1ccc(S(=O)(=O)c2cccc(Cl)c2)c([N+](=O)[O-])c1)N1CCN(Cc2ccccc2)CC1	PKM2 activator 3.2µM
CCOC(=O)c1ccccc1Nc1nc2ccc(C)cc2n2nnnc12	Vif-A3F inh inconclusive (no result: PKM2 activator, RGS12 GoLoco inh, IL2 activator)
CCn1c(/C=C/N(C(C)=O)c2ccccc2)[n+](CCCS(=O)(=O)[O-])c2cc(Cl)c(Cl)cc21	none
O=C(Cc1ccccc1)N1CCC(c2ccccc2)C1 (centres undefined)	none
CC(=O)N/N=C/c1cc(C)n(-c2ccc(Br)cc2)c1C	none
COc1ccc(NC(=O)COC(=O)/C=C/C(=O)OCC(=O)Nc2ccc(OC)c(Cl)c2)cc1Cl	RGS12 GoLoco inh 8.9µM
Cc1ccc2cc(CN(Cc3ccco3)C(=O)c3ccco3)c3nnnn3c2c1	PKM2 activator 16µM (no result: RGS12 GoLoco inh)
Cc1ccc(NC(=O)c2ccc(Cl)c(N3C(=O)C=CC3=O)c2)cc1	PKM2 activator 20µM, KAT2A inh 18µM
Cc1cccc(NC(=S)NCc2cccs2)c1	none
O=C(COc1ccc(Cl)cc1)Nc1cccc(S(=O)(=O)NCc2ccco2)c1	none (no result: PKM2 activator, RGS12 GoLoco inh)
CC(C)COC(=O)/C(C#N)=C/c1cn(Cc2ccccc2)c2ccccc12	none
CCn1c(/C=C/Nc2ccccc2)[n+](CC)c2cc(Cl)c(Cl)cc21	RGS12 GoLoco inh 1.6µM
CC(=O)N/N=C/c1cc(C(C)C)cc(/C=N/NC(C)=O)c1O	Vif-A3G inh inconclusive, Vif-A3F inh 32µM
O=C(Cn1c2[n+](c3ccc(C(F)(F)F)cc31)CCCCC2)Nc1ccc(Br)cc1	RGS12 GoLoco inh 18µM
CCOC(=O)/C=C/C(=O)OCC(=O)Nc1ccc(OC)c(Cl)c1	Vif-A3G inh inconclusive
CC(=O)Nc1ccc(-c2ccc(NC(C)=O)c(O)c2)cc1O	none
N#C/C(=C\c1ccc(N2CCOCC2)o1)c1nc2ccccc2[nH]1	IL2 activator inconclusive, Vif-A3F inh inconclusive
CCOC(=O)/C(C#N)=C\C=C1C=CN(C)C=C1	Vif-A3G inh inconclusive, Vif-A3F inh 22µM, KAT2A inh inconclusive
Cc1c(NC(=O)c2cc(-c3ccc(F)cc3)nc3ccccc23)c(=O)n(-c2ccccc2)n1C	none (no result: PKM2 activator, RGS12 GoLoco inh)
CCCN1Cc2cccc(C(=O)Nc3ccc(C(C)=O)cc3)c2C1=O	none (no result: PKM2 activator, RGS12 GoLoco inh, Vif-A3G inh, IL2 activator, Vif-A3F inh)
O=C(CSc1n[nH]c(-c2ccccn2)n1)Nc1ccc(F)cc1	Vif-A3F inh inconclusive (no result: RGS12 GoLoco inh)
O=C(Nc1ccc(Cl)cc1)Nc1ccon1	Vif-A3G inh 20µM (no result: RGS12 GoLoco inh)

Compound activity: PubChem BioAssay, National Center for Advancing Translational Sciences (NCATS)
